Source: PubChem BioAssay
FBW7 activator = human FBW7 E3 ligase activation, primary screen; AID 1259310; normalized activity (activation), % at 26.1 µM; AlphaScreen FBW7–phospho-cyclin E peptide binding, activator screen; 0.13% of 650,000 active; in the data active = normalized activity above about 1.9%;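 note: purified mutant Fbw7 with reduced substrate affinity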
TEAD-YAP inh = TEAD-YAP interaction inhibition; HEK-TIYL cells, TEAD-Gal4/YAP UAS-luciferase luminescence; inhibition, % at 9.12 µM; 1.4% of 640,000 active; in the data active = inhibition above about 32%
GPR151 activ = activators of human GPR151. Q8TDV0. PathHunter beta-arrestin GPR151 cells, luminescence. activation, % at 11.2 µM. 1% of 650,000 active; in the data active = activation above about 4.9%
Target sequence (Q8TDV0 whole entry, looked up): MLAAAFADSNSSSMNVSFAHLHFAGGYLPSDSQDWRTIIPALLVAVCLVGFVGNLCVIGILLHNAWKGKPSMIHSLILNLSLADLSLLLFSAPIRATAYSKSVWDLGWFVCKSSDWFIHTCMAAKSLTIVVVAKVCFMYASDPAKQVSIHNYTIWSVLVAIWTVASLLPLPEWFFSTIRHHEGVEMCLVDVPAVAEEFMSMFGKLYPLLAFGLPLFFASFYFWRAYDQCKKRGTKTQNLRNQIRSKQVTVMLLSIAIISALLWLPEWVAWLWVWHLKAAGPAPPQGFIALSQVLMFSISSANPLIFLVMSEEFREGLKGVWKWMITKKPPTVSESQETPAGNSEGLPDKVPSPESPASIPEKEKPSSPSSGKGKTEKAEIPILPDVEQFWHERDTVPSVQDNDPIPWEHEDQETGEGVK
MITF inh = blocks human microphthalmia-associated transcription factor; 0.91% of 650,000 active; inhibition, % at 2.6 µM; AlphaScreen MITF homodimerization, bead proximity signal; O75030; in the data active = inhibition above about 50%
GPR151 conf act = confirmation of human GPR151 activators | shares compounds with GPR151 activ | GPR151 PathHunter beta-arrestin cells, luminescence, 90 min; % of EA-reagent control over plate median | activation, % at 11.2 µM | 6,700 tested, under 10 active;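 active = mean percent activation across replicates above the confirmation screen cutoff of 4.91%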
GPR119 counter = GPR119 activation, counter-screen for GPR151 activators. AID 1508611. activation, % at 11.2 µM. GPR119 PathHunter beta-arrestin cells, luminescence, 90 min; 0 = compound-well median, 100 = enzyme-acceptor control. 0.3% of 6,700 active. shares compounds with GPR151 activ;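 active = mean percent activation in the counterscreen above 29.09%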;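 note: counterscreen on off-target GPR119 to flag nonselective hits from the GPR151 activator screen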
Each line names hits and unclear results; the compound was inactive in the other large screens (follow-up assays come after a bar, where shown). Only some compounds are listed: those with a hit (about 3.4% of all), similar ones and a draw of the others.

NC(=O)C(=O)NCc1ccc(Cl)cc1	GPR151 activ 5.9 | GPR151 conf act inactive | GPR119 counter inactive
O=C(CCNc1c(N2CCCC2)c(=O)c1=O)NC1CCCCCC1	GPR151 activ 7.2 | GPR151 conf act inactive | GPR119 counter inactive
Cc1ccc(S(=O)(=O)c2cn(C)c(=O)n2C)cc1	none
COc1ccc(NC(=O)CN(CCc2ccccc2)S(=O)(=O)c2ccc(C)cc2)cc1Cl	none
CCOc1ccccc1OCCN1CC(C)OC(C)C1 (stereo not drawn)	none
O=C(NCCc1ccccc1)C1CC(=O)N(c2ccc(Br)cc2)C1 (stereo not drawn)	GPR151 activ 5.5 | GPR151 conf act inactive | GPR119 counter inactive
Cc1ccc(-c2nn(CC(=O)NCc3ccccc3)c(=O)c3ccccc23)cc1	GPR151 activ 5.1 | GPR151 conf act inactive | GPR119 counter inactive
CN(/N=C/c1ccc(O)c(C(=O)O)c1)C1=NS(=O)(=O)c2ccccc21	none
CC(C)=CCN1CCN(Cc2ccc(-n3cccn3)cc2C)CC1CCO (stereo not drawn)	GPR151 activ 11 | GPR151 conf act inactive | GPR119 counter inactive
COc1cc(OC)nc(CSCC(=O)N2CCN(CC(=O)N3CCOCC3)CC2)n1	GPR151 activ 5.2 | GPR151 conf act inactive | GPR119 counter inactive
Cc1cc(NCc2ccccc2)nc(-c2ccccc2)n1	GPR151 activ 5.2 | GPR151 conf act inactive | GPR119 counter inactive
CC1=C(C(=O)CN2CCN(c3ccccc3)CC2)N2C=CC=CC2N1 (stereo not drawn)	GPR151 activ 9.2 | GPR151 conf act inactive | GPR119 counter inactive
CC(=O)Nc1ccc2nc(NC(=O)c3ccccc3C)sc2c1	none
COc1ccccc1C(NC(=O)c1cccnc1)c1cc(Cl)c2cccnc2c1O (stereo not drawn)	none
CCn1c(SCc2cccc(Br)c2)nnc1-c1cnccn1	GPR151 activ 7.4 | GPR151 conf act inactive | GPR119 counter inactive
CCOC(=O)c1cccc(NC(=O)C(CCSC)NC(=O)C2CCC(C)CC2)c1 (stereo not drawn)	none
COc1cc(/C=C/C(=O)c2ccc(F)cc2)cc(OC)c1OC	none
CCCNc1nc(Nc2ccccc2)nc2c1ncn2-c1ccccc1	none
CC(C)(Oc1ccc(Cl)cc1)C(=O)OCC(=O)Nc1ccccc1C#N	none
C=CCOc1ccc(/C=N/NC(=O)C(=O)Nc2ccccn2)cc1OCC	none
CCOC(=O)c1ccc(N2C(=O)C(=O)/C(=C(/O)c3ccc(OC)cc3)C2c2ccc(C)cc2)cc1 (stereo not drawn)	none
Cc1ccc(S(=O)(=O)N(C)CC(=O)OCc2cc([N+](=O)[O-])cc3c2OCOC3)cc1	GPR151 activ 8.1 | GPR151 conf act inactive | GPR119 counter inactive
CNC(=O)c1ncccc1Nc1cc(Nc2ccc3c(c2)NC(=O)C3)ncc1C(F)(F)F	none
CCS(=O)(=O)Nc1cc([N+](=O)[O-])ccc1OC	none
Cc1ccc(CN(C)CCc2ccccn2)cc1	none
CC1=C(C(=O)Nc2cccc(C(F)(F)F)c2)C(c2ccc(O)c(Cl)c2)NC(=O)N1 (stereo not drawn)	none
CCC(=O)NCCSc1ncc(-c2ccccc2)[nH]1	GPR151 activ 5.2 | GPR151 conf act inactive | GPR119 counter inactive
O=C(Cc1nc2scc(-c3ccccc3)c2c(=O)[nH]1)N1CCOCC1	GPR151 activ 11 | GPR151 conf act inactive | GPR119 counter inactive
COc1ccccc1CNC(=O)c1nnn(Cc2ccccc2)c1N	GPR151 activ 14 | GPR151 conf act inactive | GPR119 counter inactive
COc1ccc(-c2nc(NCCc3ccc(O)cc3)nc(OC)n2)cn1	GPR151 activ 5.9 | GPR151 conf act inactive | GPR119 counter inactive
COc1cccc(C2=CC(c3ccccc3F)n3c(nc4ccccc43)N2)c1 (stereo not drawn)	none
CCC(C)C(NCCC(=O)c1ccc(Br)cc1)C(=O)O (stereo not drawn)	none
Cc1ccc(-n2nc(C)cc2/N=C/N(C)C)cc1	GPR151 activ 5.4 | GPR151 conf act inactive | GPR119 counter inactive
Cc1ccc(NS(=O)(=O)c2ccc(NC(=O)CCCOc3ccccc3)cc2)cc1	GPR151 activ 6.7 | GPR151 conf act inactive | GPR119 counter inactive
CCOC(=O)c1[nH]c2c(c1C)C(=O)CC(c1ccc(OC)c(OC)c1)C2 (stereo not drawn)	none
Cc1ccc(-c2csc3nc[nH]c(=O)c23)cc1	none
CC(NC(=O)c1cnc2scc(C(C)(C)C)n2c1=O)c1ccccc1 (stereo not drawn)	GPR151 activ 7.4 | GPR151 conf act inactive | GPR119 counter inactive
C[C@@H](NC(=O)N[C@H]1C[C@H]2C(=O)N[C@H](CO)C(=O)N2C1)c1ccccc1	GPR151 activ 7.6 | GPR151 conf act inactive | GPR119 counter inactive
CCC(C)N1C(=O)/C(=C\c2ccco2)SC1=S (stereo not drawn)	GPR151 activ 8.1 | GPR151 conf act inactive | GPR119 counter inactive
COc1ccc(CCNc2ncnc3c2nc(N2CCOCC2)n3C(C)C)cc1	none
Cc1ccc(S(=O)(=O)N2CCCc3ccccc32)cc1C	none
O=C(c1cccc([N+](=O)[O-])c1)N1CCN(c2cccc(Cl)c2)CC1	none
COc1ccc(C2CC(=O)C3=C(C2)Nc2ccccc2N(C(=O)C(F)(F)F)C3c2ccccc2)cc1 (stereo not drawn)	GPR151 activ 5.1 | GPR151 conf act inactive | GPR119 counter inactive
O=C1C2C3CCC(C3)C2C(=O)N1c1ccc(OS(=O)(=O)c2ccccc2)cc1 (stereo not drawn)	GPR151 activ 7.6 | GPR151 conf act inactive | GPR119 counter inactive
Cc1cc(C)n(CC(O)COc2ccc(C(=O)c3ccccc3)cc2)n1 (stereo not drawn)	none
CC(C)[C@@H]1NC(=O)[C@H]2CN(C(=O)c3ccc(Cl)cc3)CCN2C1=O	none
O=C(NCCn1cc(SCC(=O)N2CCN(c3ccccc3)CC2)c2ccccc21)c1ccc(F)cc1	none
CC(=O)Nc1cc(-c2ccnc(N)n2)ccc1NC(=O)COc1cccc(C)c1	none
CC12C=CC(C)(O1)C1C(=O)N(c3ccc(-c4ccccc4)cc3)C(=O)C12 (stereo not drawn)	GPR151 activ 5.7 | GPR151 conf act inactive | GPR119 counter inactive
CCC(Sc1nnc2c3cc(Br)ccc3n(C)c2n1)C(=O)Nc1ccc(S(N)(=O)=O)cc1 (stereo not drawn)	GPR151 activ 8.5 | GPR151 conf act inactive | GPR119 counter inactive
O=C1CCC(=O)N1CN1CCN(CN2C(=O)CCC2=O)C1	none
COCc1cc(CN2CCN3C(=O)[C@H](Cc4ccccc4)NC(=O)[C@H]3C2)ccc1OC	GPR151 activ 5.7 | GPR151 conf act inactive | GPR119 counter inactive
CCSC1=C(C#N)C(c2ccc3c(c2)OCO3)C2=C(CCCC2=O)N1 (stereo not drawn)	GPR151 activ 5.5 | GPR151 conf act inactive | GPR119 counter inactive
COc1cccc(OCCCOc2cccc3ccc(C)nc23)c1	GPR151 activ 5.4 | GPR151 conf act inactive | GPR119 counter inactive
Cc1cc(C)n2nc(C(=O)N/N=C/c3cc([N+](=O)[O-])ccc3O)nc2n1	GPR151 activ 5.8 | GPR151 conf act inactive | GPR119 counter inactive
